Experimental findings from PubChem BioAssay AID720619 (Broad Institute, 2013) are described below.

Molecules are shown by their SMILES. Records with an inconclusive call do not appear. Active and inactive are the calls of the source.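 Rule for the calls: active = toxic at all three exposure times, half-maximal drop reached within twice the top dose; inconclusive = exposure times disagree, or curves are weak, flat or poorly fitted; inactive = inactive at every exposure time.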

The nature of the experiment: viability loss in HT-29 adenocarcinoma cells – cell-based, Alamar Blue fluorescence, several timepoints, dry powder, mechanism study for HRAS target identification, late-stage follow-up (AID 720619). The following applies: HT-29 viability. On the technique in general: The colour change of resazurin is a common sign of viable cells or microbes.
The mark [1] stands for this setting: 48 h, at 35 µM (top of the series).

In the case of `Cc1onc(C(=O)N2CCN(C(c3ccncc3)c3ccncc3)CC2)c1[N+](=O)[O-]`, the activity, lower = more toxic under setting [1] was 7.85% (inactive) and the activity, lower = more toxic (8 h treatment, at 35 µM) was -3.11%.

Consider `CCC(=O)N(c1ccc(OC)c(Cl)c1)C(C(=O)NCCc1ccccc1)c1cccs1` (centres undefined), for which the activity, lower = more toxic under setting [1] is 32.2% (inactive) and the activity, lower = more toxic (8 h treatment, at 35 µM) was 5.18%.
